# Data: ChEMBL document CHEMBL1157539, “Thousands of chemical starting points for antimalarial lead identification” (Nature, 2010)
# Legend:
# Assay type in all cases: functional
# Plasmodium falciparum [1] = experiment: GSK_TCMDC: Inhibition of Plasmodium falciparum 3D7 in whole red blood cells, using parasite LDH activity as an index of growth. Test compounds present at 2uM
# Plasmodium falciparum [2] = experiment: GSK_TCMDC: Inhibition of Plasmodium falciparum Dd2 in whole red blood cells, using parasite LDH activity as an index of growth. Test compounds present at 2uM
# HepG2 = experiment: GSK_TCMDC: Percent inhibition of human HepG2 cell line. Test compounds present at 10uM.
smiles,measurement,setting,value
COc1ccccc1CCNc1nc(C)cc(NCCC(=O)Nc2ccccc2)n1.O=C(O)C(F)(F)F,Inhibition,Plasmodium falciparum [1],100%
same,Inhibition,Plasmodium falciparum [2],24%
same,Inhibition,HepG2,7%
COc1cccc(CNc2noc(-c3c(-c4ccccc4)noc3C)n2)c1OC,Inhibition,Plasmodium falciparum [1],97%
same,Inhibition,Plasmodium falciparum [2],86%
same,Inhibition,HepG2,0%
O=c1cc(NCCCNCc2ccc(C(F)(F)F)cc2F)[nH]c2ccccc12,Inhibition,Plasmodium falciparum [1],93%
same,Inhibition,Plasmodium falciparum [2],48%
same,Inhibition,HepG2,1%
O=S1(=O)C=C(c2ccccc2)CC1,Inhibition,Plasmodium falciparum [1],97%
same,Inhibition,Plasmodium falciparum [2],44%
same,Inhibition,HepG2,57%
CCCCN(CCCC)CCCCNc1c2ccc(Cl)cc2nc2ccc(OC)cc12.Cl,Inhibition,Plasmodium falciparum [1],100%
same,Inhibition,Plasmodium falciparum [2],96%
same,Inhibition,HepG2,68%
CCc1cn(C)c2c(N3CCCC3=O)cc(C(=O)N[C@@H](Cc3ccccc3)[C@H](O)CNCc3cccc(OC)c3)cc12,Inhibition,Plasmodium falciparum [1],96%
same,Inhibition,Plasmodium falciparum [2],97%
same,Inhibition,HepG2,7%
O=C(/C=C/c1ccc(Cl)cc1)NCCCCCN1CCCC(C(=O)Nc2ccc(Cl)cc2)C1 (stereo unspecified),Inhibition,Plasmodium falciparum [1],94%
same,Inhibition,Plasmodium falciparum [2],6%
same,Inhibition,HepG2,24%
COc1ccc(C2CC(c3cccs3)=NN2C(=O)c2ccccc2)cc1OC (stereo unspecified),Inhibition,Plasmodium falciparum [1],99%
same,Inhibition,Plasmodium falciparum [2],83%
same,Inhibition,HepG2,5%
O=C(O)C(F)(F)F.Oc1ccc(CCNc2nc(NCCCOc3ccccc3-c3cccc(C(F)(F)F)c3)nc(N3CCNCC3)n2)cc1,Inhibition,Plasmodium falciparum [1],93%
same,Inhibition,Plasmodium falciparum [2],5%
same,Inhibition,HepG2,24%
CN1CCCN(Cc2ccc(-c3ccc(NC(=O)c4ccc(C#N)cc4)cc3)cc2)CC1.O=C(O)C(F)(F)F,Inhibition,Plasmodium falciparum [1],91%
same,Inhibition,Plasmodium falciparum [2],28%
same,Inhibition,HepG2,30%
Cc1ccc(Cn2cnc3cc(C(=O)Nc4ccc(-c5cccc(CN(C)C)c5)cc4)ccc3c2=O)o1,Inhibition,Plasmodium falciparum [1],99%
same,Inhibition,Plasmodium falciparum [2],39%
same,Inhibition,HepG2,22%
CCCNCc1ccc(-c2ccc(CN(CCOC)C(=O)CCc3ccc(OC)cc3)cc2)nc1.O=C(O)C(F)(F)F,Inhibition,Plasmodium falciparum [1],98%
same,Inhibition,Plasmodium falciparum [2],29%
same,Inhibition,HepG2,11%
Cc1ccc(O)cc1Nc1ccnc2cc(-c3ccncc3)ccc12.Cl,Inhibition,Plasmodium falciparum [1],100%
same,Inhibition,Plasmodium falciparum [2],84%
same,Inhibition,HepG2,16%
CC(C)Cc1cn(-c2nc(-c3nc4ccccc4[nH]3)cs2)c2cc(Cl)ccc12.Cl,Inhibition,Plasmodium falciparum [1],99%
same,Inhibition,Plasmodium falciparum [2],68%
same,Inhibition,HepG2,9%
NC1=NC(c2ccccc2)(c2ccccc2)C(=O)N1CC1CCC1.O=CO,Inhibition,Plasmodium falciparum [1],96%
same,Inhibition,Plasmodium falciparum [2],74%
same,Inhibition,HepG2,17%
Cc1nc2nc(N)nc(N)c2c(C)c1Cc1ccc(C(F)(F)F)cc1.Cl,Inhibition,Plasmodium falciparum [1],96%
same,Inhibition,Plasmodium falciparum [2],22%
same,Inhibition,HepG2,57%
CC(=O)c1ccc(-c2ccc(C(=O)NCCCCN3CCC(c4ccc5c(c4O)CCCC5)CC3)cc2)cc1,Inhibition,Plasmodium falciparum [1],100%
same,Inhibition,Plasmodium falciparum [2],83%
same,Inhibition,HepG2,87%
CCN(CC)CCCC(C)Nc1c2ccccc2nc2ccc3ccccc3c12.Cl (stereo unspecified),Inhibition,Plasmodium falciparum [1],100%
same,Inhibition,Plasmodium falciparum [2],89%
same,Inhibition,HepG2,24%
OC(CNCc1ccco1)Cn1c2ccc(Br)cc2c2cc(Br)ccc21 (stereo unspecified),Inhibition,Plasmodium falciparum [1],92%
same,Inhibition,Plasmodium falciparum [2],72%
same,Inhibition,HepG2,10%
CCN1CCC(N(Cc2ccc(-c3ccc(C(F)(F)F)cc3)cc2)C(=O)Cn2c(CCc3cccc(F)c3F)cc(=O)c3ccccc32)C1.O=C(O)C(O)C(O)C(=O)O (stereo unspecified),Inhibition,Plasmodium falciparum [1],93%
same,Inhibition,Plasmodium falciparum [2],84%
same,Inhibition,HepG2,43%
CNCc1ccc(-c2cccc(CNCc3ccc(-c4ccccc4)cc3)c2)c(C(=O)OC)c1.O=C(O)C(F)(F)F,Inhibition,Plasmodium falciparum [1],92%
same,Inhibition,Plasmodium falciparum [2],19%
same,Inhibition,HepG2,25%
NC(=O)c1cccc(C(=O)Nc2cccc(-c3csc(-c4nc5ccccc5[nH]4)c3)c2)c1,Inhibition,Plasmodium falciparum [1],100%
same,Inhibition,Plasmodium falciparum [2],92%
same,Inhibition,HepG2,16%
CCCCNc1cc(NCCCC)c2c(n1)[nH]c1ccccc12,Inhibition,Plasmodium falciparum [1],100%
same,Inhibition,Plasmodium falciparum [2],94%
same,Inhibition,HepG2,13%
Cc1cc(N(C)C)nc(Nc2ccc(NS(=O)(=O)c3ccccc3)cc2)n1,Inhibition,Plasmodium falciparum [1],92%
same,Inhibition,Plasmodium falciparum [2],11%
same,Inhibition,HepG2,0%
COc1ccc(-c2ccc(NC(=O)c3ccc(F)cc3)cc2)cc1CNC(C)C.O=C(O)C(F)(F)F,Inhibition,Plasmodium falciparum [1],97%
same,Inhibition,Plasmodium falciparum [2],28%
same,Inhibition,HepG2,24%
O=C(NC1CCCC1)c1cc2c(=O)n3ccccc3nc2[nH]/c1=N/CCc1ccccc1,Inhibition,Plasmodium falciparum [1],100%
same,Inhibition,Plasmodium falciparum [2],61%
same,Inhibition,HepG2,19%
CCN(CCNC(=O)Nc1cc(C(F)(F)F)cc(C(F)(F)F)c1)c1cccc(C)c1,Inhibition,Plasmodium falciparum [1],98%
same,Inhibition,Plasmodium falciparum [2],100%
same,Inhibition,HepG2,0%
COc1ccc2ncc(Cl)c(CCN3CCC(NCc4ccc5c(n4)NC(=O)CO5)CC3)c2c1.Cl,Inhibition,Plasmodium falciparum [1],92%
same,Inhibition,Plasmodium falciparum [2],26%
same,Inhibition,HepG2,25%
Cc1cccc2nc(-c3ccc(-c4cccc(CNCCNC(=O)c5ccnn5C)c4)s3)[nH]c12.O=C(O)C(F)(F)F,Inhibition,Plasmodium falciparum [1],100%
same,Inhibition,Plasmodium falciparum [2],87%
same,Inhibition,HepG2,17%
O=C(Nc1ccc(-c2cccc(-c3nc4cc(C(F)(F)F)ccc4[nH]3)c2)cc1)c1ccncc1,Inhibition,Plasmodium falciparum [1],100%
same,Inhibition,Plasmodium falciparum [2],23%
same,Inhibition,HepG2,63%
CC(C)(C)c1nn(-c2ccc(Cl)cc2)c2[nH]c(=O)c(CNC3CCCC3)cc12,Inhibition,Plasmodium falciparum [1],99%
same,Inhibition,Plasmodium falciparum [2],99%
same,Inhibition,HepG2,0%
NC1CCN(Cc2cccc(-c3ccc(-c4nc5cc(F)ccc5[nH]4)cc3)c2)C1.O=C(O)C(F)(F)F (stereo unspecified),Inhibition,Plasmodium falciparum [1],99%
same,Inhibition,Plasmodium falciparum [2],99%
same,Inhibition,HepG2,24%
CC1(C)N=C(N)N=C(NOCc2ccc(Cl)c(Cl)c2)N1,Inhibition,Plasmodium falciparum [1],96%
same,Inhibition,Plasmodium falciparum [2],27%
same,Inhibition,HepG2,5%
CCC(C)c1ccc(-n2c(Nc3ccccc3)nc3cc(S(N)(=O)=O)ccc32)cc1 (stereo unspecified),Inhibition,Plasmodium falciparum [1],88%
same,Inhibition,Plasmodium falciparum [2],28%
same,Inhibition,HepG2,0%
COc1ccccc1CNC(=O)c1cc(C2CC2)nc2c1cnn2C(C)C,Inhibition,Plasmodium falciparum [1],94%
same,Inhibition,Plasmodium falciparum [2],92%
same,Inhibition,HepG2,47%
CCN(CC)c1nc(N)c2c(N)nc3c(c2c1C#N)C(=O)CN3Cc1ccccc1,Inhibition,Plasmodium falciparum [1],96%
same,Inhibition,Plasmodium falciparum [2],96%
same,Inhibition,HepG2,26%
c1ccc2cc3c(Nc4ccc(N5CCCCC5)cc4)ccnc3cc2c1,Inhibition,Plasmodium falciparum [1],100%
same,Inhibition,Plasmodium falciparum [2],36%
same,Inhibition,HepG2,21%
CCN(CC)CCCC(C)N=c1cc(C=Cc2ccccc2Cl)[nH]c2cc(Cl)ccc12.O=P(O)(O)O (stereo unspecified),Inhibition,Plasmodium falciparum [1],99%
same,Inhibition,Plasmodium falciparum [2],77%
same,Inhibition,HepG2,0%
COC(=O)C(C)(C)Cc1c(SC(C)(C)C)c2cc(C(C)C)ccc2n1Cc1ccc(Cl)cc1,Inhibition,Plasmodium falciparum [1],96%
same,Inhibition,Plasmodium falciparum [2],96%
same,Inhibition,HepG2,0%
COc1cc2c(cc1OC)CC(NCc1ccc(-c3ccc4nc[nH]c4c3)cc1)C2.O=C(O)C(F)(F)F,Inhibition,Plasmodium falciparum [1],97%
same,Inhibition,Plasmodium falciparum [2],92%
same,Inhibition,HepG2,40%
Cc1nc(N)nc(N)c1-c1ccc(Cl)cc1,Inhibition,Plasmodium falciparum [1],96%
same,Inhibition,Plasmodium falciparum [2],0%
same,Inhibition,HepG2,15%
Cl.O=C(/C=C/c1ccc(F)cc1)NC1CCC(CCN2CCc3ccc(-n4cccn4)cc3CC2)CC1 (stereo unspecified),Inhibition,Plasmodium falciparum [1],89%
same,Inhibition,Plasmodium falciparum [2],16%
same,Inhibition,HepG2,23%
COc1cc(CNCCCNc2nc3ncccc3[nH]2)c2[nH]cc(Br)c2c1,Inhibition,Plasmodium falciparum [1],92%
same,Inhibition,Plasmodium falciparum [2],3%
same,Inhibition,HepG2,12%
NC1=NC2(CCCCC2)N(OCCCCCCCCNc2nc(N)nc(N)n2)C(N)=N1.O=C(O)C(F)(F)F,Inhibition,Plasmodium falciparum [1],96%
same,Inhibition,Plasmodium falciparum [2],99%
same,Inhibition,HepG2,44%
CC1CCN(c2nc(C(=O)NCCc3ccc(Cl)c(Cl)c3)c(C(C)C)s2)CC1.O=C(O)C(F)(F)F,Inhibition,Plasmodium falciparum [1],88%
same,Inhibition,Plasmodium falciparum [2],38%
same,Inhibition,HepG2,0%
COc1ccc2nccc(N3CCCN(CCNS(=O)(=O)c4ccc5c(c4)NC(=O)CS5)CC3)c2n1.Cl,Inhibition,Plasmodium falciparum [1],97%
same,Inhibition,Plasmodium falciparum [2],15%
same,Inhibition,HepG2,0%
O=C(Nc1ccc2c(c1)CCC2)N[C@H]1CCN(CCCCCNC(=O)C2CC2c2ccc(Cl)c(Cl)c2)C1 (stereo partly specified),Inhibition,Plasmodium falciparum [1],86%
same,Inhibition,Plasmodium falciparum [2],0%
same,Inhibition,HepG2,37%
COc1ccc(-c2cc(C(F)(F)F)n3ncc(C(=O)Nc4cc(C)ccc4O)c3n2)cc1OC,Inhibition,Plasmodium falciparum [1],100%
same,Inhibition,Plasmodium falciparum [2],100%
same,Inhibition,HepG2,2%
CC(C)(CC1CCCCC1)NC(=O)[C@H](CC1CCCCC1)Nc1ccc(C#N)c2ccccc12.O=C(O)C(F)(F)F,Inhibition,Plasmodium falciparum [1],98%
same,Inhibition,Plasmodium falciparum [2],52%
same,Inhibition,HepG2,14%
COc1cc(NC(=O)c2nn(CCCN3CCC(N4CCCC4)CC3)cc2-c2ccc(Cl)c(Cl)c2)cc(OC)c1OC,Inhibition,Plasmodium falciparum [1],100%
same,Inhibition,Plasmodium falciparum [2],100%
same,Inhibition,HepG2,76%
O=C(NCc1cccc2ccccc12)[C@@H]1CCCN1C(=O)c1ccc(O)c(-c2ccc(Cl)c(Cl)c2)c1,Inhibition,Plasmodium falciparum [1],98%
same,Inhibition,Plasmodium falciparum [2],71%
same,Inhibition,HepG2,0%
CCCN1CCN(CC(O)CNC(=O)Nc2ccc(Br)cc2)CC1.O=C(O)C(F)(F)F (stereo unspecified),Inhibition,Plasmodium falciparum [1],100%
same,Inhibition,Plasmodium falciparum [2],100%
same,Inhibition,HepG2,10%
Cc1cccc2nc(-c3cccc(-c4ccc(NC(=O)CN5CCN(C)CC5)cc4)c3)[nH]c12,Inhibition,Plasmodium falciparum [1],100%
same,Inhibition,Plasmodium falciparum [2],99%
same,Inhibition,HepG2,45%
O=C(O)C(F)(F)F.c1ccc(CCNCc2cccc(-c3ccc(CNc4ccc5ncccc5c4)cc3)c2)cc1,Inhibition,Plasmodium falciparum [1],93%
same,Inhibition,Plasmodium falciparum [2],27%
same,Inhibition,HepG2,43%
COc1ccc(-c2nc3c(NCc4ccccc4)nccc3[nH]2)c(OC)c1,Inhibition,Plasmodium falciparum [1],99%
same,Inhibition,Plasmodium falciparum [2],21%
same,Inhibition,HepG2,16%
O=C(NCCCNc1ccnc2cc(Cl)ccc12)c1ccccc1F,Inhibition,Plasmodium falciparum [1],100%
same,Inhibition,Plasmodium falciparum [2],97%
same,Inhibition,HepG2,18%
CC(=O)O.CCc1cc2c(cc1CC)CC(NC[C@@H](O)c1ccc(O)c3[nH]c(=O)ccc13)C2,Inhibition,Plasmodium falciparum [1],100%
same,Inhibition,Plasmodium falciparum [2],9%
same,Inhibition,HepG2,0%
O=C(NCCNc1nc(NCCNC(=O)Nc2ccccc2)c2ccc(=O)n(-c3c(F)cccc3F)c2n1)Nc1ccccc1,Inhibition,Plasmodium falciparum [1],94%
same,Inhibition,Plasmodium falciparum [2],87%
same,Inhibition,HepG2,1%
O=C(NCCCCN1CCN(c2cccc(Cl)c2Cl)CC1)c1ccc2c(c1)CCN(C1CCC1)CC2,Inhibition,Plasmodium falciparum [1],95%
same,Inhibition,Plasmodium falciparum [2],31%
same,Inhibition,HepG2,97%
O=C(n1c(-c2cc3ccccc3n2C(=O)C(F)(F)F)cc2ccccc21)C(F)(F)F,Inhibition,Plasmodium falciparum [1],94%
same,Inhibition,Plasmodium falciparum [2],80%
same,Inhibition,HepG2,30%
Nc1nccc(-c2ccc3c(-c4cccc(F)c4)cnc(N)c3c2)n1,Inhibition,Plasmodium falciparum [1],93%
same,Inhibition,Plasmodium falciparum [2],44%
same,Inhibition,HepG2,41%
O=C(N[C@H]1CCN(CCc2ccc(O[C@H]3CCNC3)c(F)c2)C1)c1ccc(Cl)c(Cl)c1.O=C(O)C(F)(F)F,Inhibition,Plasmodium falciparum [1],95%
same,Inhibition,Plasmodium falciparum [2],23%
same,Inhibition,HepG2,39%
